nsP2pro inh = Primary qHTS for inhibitors of NSP2Pro chikungunya virus (CHIKV). Polyprotein P1234 (Chikungunya virus (strain S27-African prototype)), Q8JUX6. FRET peptide cleavage, nsP2pro, fluorescence 1 h. Potency, µM (top dose mostly 24.9 µM), usual class: inhibitors. actives 1.1% (n = 31,000). AID 1964107, 2024; also: nearly all actives have a fitted effect of over 60% in size
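Enzyme 150 nM, substrate 2.5 uM (both final); Tris-HCl 10 mM pH 8.0 + 0.01% Tween 20; cpd up to 25 uM, 7 pts; 15 min preinc., 1 h RT; fluorescence ex 525/em 598.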
nsP2 cell sec = Secondary cell base assay for inhibitors of NSP2Pro Chikungunya virus (CHIKV); shares compounds with nsP2pro inh; cell-based CHIKV nsP2 protease reporter assay; Potency, µM (doses to about 51.1 µM), usual class: inhibitors; actives 10% (n = 450); also: nearly all actives have a fitted effect of over 70% in size
NSP2 full ctr = Selectivity profile for inhibitors of NSP2Pro chikungunya virus (CHIKV): Full length NSP2 enzyme counterscreen (CHIKV-NSP2). shares compounds with nsP2pro inh. Full-length CHIKV NSP2 protease enzymatic counterscreen. Potency, µM (series often up to 50.7 µM), most hits filed as inhibitors. actives 39% (n = 410). AID 1964101, 2024; also: nearly all actives have a fitted effect of over 65% in size
Furin counter = Selectivity profile for inhibitors of NSP2Pro chikungunya virus (CHIKV): Human furin counterscreen. shares compounds with nsP2pro inh. Recombinant human furin enzymatic counterscreen, fluorogenic substrate. Potency, µM (titrated, usually from 50.6 µM), most hits filed as inhibitors. actives 6% (n = 410). AID 1964102, 2024
NS23 peptide cs = Selectivity profile for inhibitors of NSP2Pro chikungunya virus (CHIKV): Endogenous NS2/3 peptide Counterscreen | shares compounds with nsP2pro inh | Purified CHIKV nsP2 protease, endogenous NS2/3 peptide cleavage | Potency, µM (doses to about 51 µM), usual class: inhibitors | actives 34% (n = 410); also: nearly all actives have a fitted effect of over 55% in size
Papain counter = Selectivity profile for inhibitors of NSP2Pro chikungunya virus (CHIKV): Papain Counterscreen; Potency, µM (doses to about 51 µM), most hits filed as inhibitors; purified papain protease activity, enzymatic inhibition; shares compounds with nsP2pro inh; actives 5% (n = 410)
Target sequence (P00784 whole entry, looked up): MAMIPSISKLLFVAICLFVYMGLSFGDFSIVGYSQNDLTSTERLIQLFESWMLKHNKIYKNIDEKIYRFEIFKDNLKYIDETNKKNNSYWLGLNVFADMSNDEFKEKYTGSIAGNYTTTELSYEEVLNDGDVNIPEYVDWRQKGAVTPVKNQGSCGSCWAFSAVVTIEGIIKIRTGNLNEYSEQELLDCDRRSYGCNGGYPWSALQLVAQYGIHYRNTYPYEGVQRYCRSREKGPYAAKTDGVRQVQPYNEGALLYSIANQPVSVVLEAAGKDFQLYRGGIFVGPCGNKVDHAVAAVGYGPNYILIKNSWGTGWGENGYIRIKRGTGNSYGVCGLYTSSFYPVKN
nsP2pro conf qHTS = Confirmatory qHTS for inhibitors of NSP2Pro chikungunya virus (CHIKV) | CHIKV nsP2 protease enzymatic activity, qHTS | AID 1964105, 2024 | actives 43% (n = 410) | Potency, µM (top dose mostly 25.5 µM), actives largely listed as inhibitors | shares compounds with nsP2pro inh; also: nearly all actives have a fitted effect of over 75% in size
HCV NS3 counter = Selectivity profile for inhibitors of NSP2Pro chikungunya virus (CHIKV): NS34A-HCV Counterscreen. shares compounds with nsP2pro inh. Potency, µM (series often up to 50.9 µM), actives largely listed as inhibitors. HCV NS3/4A protease biochemical counterscreen. actives 20% (n = 410); also: nearly all actives have a fitted effect of over 55% in size
Large screens that a line does not name were inactive (follow-up assays come after a bar, where shown); ! = a repeat was not active. The sample as a whole holds a higher share of hits than the screen did. Calls follow the shape of the full dose curve.

C[C@@H]1O[C@@H](O[C@@H]2[C@@H](O)[C@H](O[C@H]3CC[C@@]4(C)C(CC[C@]5(C)C4CC=C4[C@@H]6CC(C)(C)CC[C@]6(C(=O)O[C@@H]6O[C@H](CO)[C@@H](O)[C@H](O)[C@H]6O)CC[C@]45C)C3(C)C)O[C@H](C(=O)O)[C@H]2O)[C@H](O)[C@H](O)[C@H]1O (some centres not stated)	none
O=C1CCCCN1CCNc1ccc(-c2nc(-c3ccccc3F)no2)cn1	none
O=C1C(=Cc2cccnc2)C(=O)c2ccccc21	nsP2pro inh inconclusive | nsP2 cell sec inactive | NSP2 full ctr inconclusive | Furin counter inactive | NS23 peptide cs 18µM | Papain counter inactive | nsP2pro conf qHTS 5µM | HCV NS3 counter inconclusive
C[C@@H]1O[C@@H](O[C@H]2[C@@H]3C=CO[C@@H](O[C@@H]4O[C@H](CO)[C@@H](O)[C@H](O)[C@H]4O)[C@@H]3[C@@]3(CO)O[C@@H]23)[C@H](OC(=O)/C=C/c2ccc(O)c(O)c2)[C@H](O)[C@H]1O	nsP2pro inh inconclusive | nsP2 cell sec inactive | NSP2 full ctr inactive | Furin counter inactive | NS23 peptide cs inactive | Papain counter inactive | nsP2pro conf qHTS inactive | HCV NS3 counter inactive
Cc1cc(Nc2ccccc2C(=O)O)ccc1Cl	nsP2pro inh 3.51µM | nsP2 cell sec inactive | NSP2 full ctr 13µM | Furin counter inactive | NS23 peptide cs inconclusive | Papain counter inconclusive | nsP2pro conf qHTS 2µM | HCV NS3 counter inactive
C[C@](C#N)(COc1cc(C#N)ccc1C(F)(F)F)NC(=O)c1ccc(SC(F)(F)F)cc1	none
O=C1OC(/C=C/c2ccccc2)=NC/1=C\c1cccnc1	none
CNC(=O)c1cc(C2CC2)nc2c1c(C1CCCN([S+](=O)([O-])c3c(C)noc3C)C1)nn2C (configuration not stated)	none
CC(=O)OC[C@@]12C(=O)C[C@@H](C)[C@]3(C[C@@H](c4ccoc4)OC3=O)[C@H]1CC[C@H](OC(C)=O)[C@]21CO1	none
C=C(CCC1C(C)(O)CCC2C(C)(C)C(O)CCC12C)C(O)CO (configuration not stated)	none
O=C(NC1CCN(CCCCC2(C(=O)NCC(F)(F)F)c3ccccc3-c3ccccc32)CC1)c1ccccc1-c1ccc(C(F)(F)F)cc1	none
Cc1ccc(CNc2ncnc3ccc(-c4ccc(C(=O)N(C)C)o4)cc23)o1	none
Cc1ccc(NCCN(C)CCNc2ccnc3cc(Cl)ccc23)c2c(=O)c3ccccc3sc12	none
C[n+]1c2cc(N)ccc2cc2ccc(N)cc21 (tested in a mixture with another compound)	nsP2pro inh inconclusive | nsP2 cell sec inconclusive | NSP2 full ctr inactive | Furin counter inconclusive | NS23 peptide cs inconclusive | Papain counter inconclusive | nsP2pro conf qHTS inactive | HCV NS3 counter inactive
Cc1ccnc(NC(=S)NCCN(C)c2cccc(C(F)(F)F)c2)c1	none
O=C1NC(=NCc2cccs2)S/C1=C/c1ccc2ncccc2c1	none
COC(=O)c1c(NC(=O)CCCOc2ccc(C)cc2)sc2c1CCCC2	none
O=C(O)C1=NOC2CN(Cc3cscn3)CC12 (configuration not stated)	none
O=C(Nc1ccc(F)c(C(F)(F)F)c1)Nc1cccc(-c2ccncc2)n1	none
O=C(O[C@@H]1Cc2c(O)cc(O)cc2O[C@@H]1c1cc(O)c(O)c(O)c1)c1cc(O)c(O)c(O)c1	nsP2pro inh 4.4µM! | nsP2 cell sec inactive | NSP2 full ctr inconclusive | Furin counter inconclusive | NS23 peptide cs 5.8µM | Papain counter inconclusive | nsP2pro conf qHTS 4.5µM | HCV NS3 counter inconclusive
CN1C(=O)[C@]23C[C@H]4C(C)(C)[C@]5(CNc6c5ccc5c6OC=CC(C)(C)O5)C[C@@]41CN2CC[C@@]3(C)O	none
CC1CC2OCC3(O)CCC(O)C(C14CC(c1ccoc1)OC4=O)C23CO (configuration not stated)	none
Cc1ccc(S(=O)(=O)Nc2cc(Cl)c(O)c3ccccc23)c(C)c1	nsP2pro inh 2.5µM | nsP2 cell sec 6.5µM | NSP2 full ctr 7.3µM | Furin counter inactive | NS23 peptide cs 1.8µM | Papain counter inactive | nsP2pro conf qHTS 2.2µM | HCV NS3 counter inconclusive
CN1Cc2ccccc2NC(=O)C12CCNC2 (configuration not stated)	none
O=C(CNC(=O)c1ccc(-c2cccc(C(F)(F)F)c2)cc1)NCC(F)(F)F	none
CNC(=O)c1ccccc1Oc1nc(Nc2cc(OC)c(OC)c(OC)c2)ncc1Br	none
Cc1ccccc1C(=O)Nc1ccc(NC(=O)c2cccs2)cc1	none
C=C(NC(=O)C(=C)NC(=O)c1csc(C2=N[C@H]3c4csc(n4)[C@H]4NC(=O)c5csc(n5)[C@H]([C@@](C)(O)[C@@H](C)O)NC(=O)[C@H]5CSC(=N5)C(=CC)NC(=O)[C@H]([C@@H](C)O)NC(=O)c5csc(n5)[C@]3(CC2)NC(=O)[C@H](C)NC(=O)C(=C)NC(=O)[C@H](C)NC(=O)[C@H](C(C)CC)N[C@@H]2C=Cc3c([C@H](C)O)cc(nc3[C@H]2O)C(=O)O[C@@H]4C)n1)C(N)=O (some centres not stated)	none
Fc1cc(Nc2nc(-c3ccncc3)nc3ccccc23)ccc1-c1cccc(OC(F)(F)F)c1	none
Cc1c(C(=O)Nc2ccc(N3C[C@@H](C)O[C@@H](C)C3)nc2)cccc1-c1ccc(OC(F)(F)F)cc1	nsP2pro inh inconclusive | nsP2 cell sec inactive | NSP2 full ctr inactive | Furin counter inactive | NS23 peptide cs inactive | Papain counter inactive | nsP2pro conf qHTS inactive | HCV NS3 counter inactive
CC1(C)OC(=O)C=C[C@@]2(C)C1CC(=O)[C@]1(C)C2CC[C@@]2(C)[C@H](c3ccoc3)OC(=O)[C@H]3O[C@]321 (some centres not stated)	nsP2pro inh 3.4µM | nsP2 cell sec inactive | NSP2 full ctr inconclusive | Furin counter inactive | NS23 peptide cs inactive | Papain counter inactive | nsP2pro conf qHTS inactive | HCV NS3 counter inactive
CCCCOc1ccc(C(=O)CCN2CCCCC2)cc1	nsP2pro inh 2.21µM | nsP2 cell sec inconclusive | NSP2 full ctr 10.3µM | Furin counter inconclusive | NS23 peptide cs 13µM | Papain counter inconclusive | nsP2pro conf qHTS 8.96µM | HCV NS3 counter inactive
CCCCOc1ccc(C(=O)Nc2ccc(F)cc2F)cc1	none
COC(O)(CC(C)C)C1Oc2cc(C)[nH]c(=O)c2O1 (configuration not stated)	nsP2pro inh 8.8µM | nsP2 cell sec inactive | NSP2 full ctr inactive | Furin counter inactive | NS23 peptide cs inactive | Papain counter inactive | nsP2pro conf qHTS inactive | HCV NS3 counter inactive
COC1/C=C/C(C)(O)C(SCC(N)C(=O)O)CC(=O)OC(C)C(C)CC/C=C/1C (configuration not stated)	none
O=C(O)c1cc(-c2ccc(/C=C3\SC(=S)N(Cc4ccccc4)C3=O)o2)ccc1Cl	nsP2pro inh inconclusive | nsP2 cell sec inactive | NSP2 full ctr inactive | Furin counter inactive | NS23 peptide cs inactive | Papain counter inconclusive | nsP2pro conf qHTS inactive | HCV NS3 counter inactive
COc1ccccc1C(=O)NC1CCN(c2ccnc3ccnn23)C1 (configuration not stated)	none
CC(C)CCN1CC2ON=C(C(=O)O)C2C1 (configuration not stated)	none
C[C@@H](N)C(=O)N[C@@H](CO)C(=O)N[C@H](C(=O)N[C@H](C(=O)N[C@H](C(=O)N[C@@H](CC(N)=O)C(=O)N[C@@H](Cc1ccc(O)cc1)C(=O)N[C@H](C(N)=O)[C@@H](C)O)[C@@H](C)O)[C@@H](C)O)[C@@H](C)O	none

Bioassay records (PubChem BioAssay)
